Here are results for five molecules from PubChem BioAssay (EPA / NIEHS).

Read-out in experiment [1]: TIMP metallopeptidase inhibitor 1 (TIMP1), TIMP1 (gene 7076)
The experiment can be described thus: BSK_hDFCGF_TIMP1: BioMAP Diversity Plus: hDFCGF Assay for TIMP metallopeptidase inhibitor 1 (TIMP1) Biomarker Activity (AID 2283062). The settings on record: primary human foreskin fibroblasts; actives raise or lower the signal. The method, boiled down:
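ELISA readout of TIMP-1 from human dermal foreskin fibroblast cultures 24 h post-dosing. Curves were fitted in both directions against DMSO baseline, with SRB total-protein staining in parallel cultures as a cytotoxicity check.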

Read-out in experiment [2]: Monokine induced gamma interferon (MIG), CXCL9 (gene 4283)
Description: BSK_hDFCGF_MIG: BioMAP Diversity Plus: hDFCGF Assay for Monokine induced gamma interferon (MIG) Biomarker Activity (AID 2283063). The settings on record: primary human foreskin fibroblasts; actives raise or lower the signal. A digest of the protocol: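 Fibroblasts (human foreskin, primary) dosed, 24 h, MIG by ELISA; fit bidirectional vs DMSO.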

Read-out in experiment [3]: Matrix Metallopeptidase 1 (MMP1), MMP1 (gene 4312)
The experiment can be described thus: BSK_hDFCGF_MMP1: BioMAP Diversity Plus: hDFCGF Assay for Matrix Metallopeptidase 1 (MMP1) Biomarker Activity (AID 2283064). The settings on record: primary human foreskin fibroblasts; actives raise or lower the signal. A digest of the protocol: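 Primary human foreskin fibroblasts exposed to chemicals for 24 h; MMP1 measured by ELISA. Cytotoxicity tracked by SRB staining in parallel cultures; bidirectional fit relative to DMSO.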

Read-out in experiment [4]: Plasminogen activator inhibitor-1 (PAI1), SERPINE1 (gene 5054)
The experiment can be described thus: BSK_hDFCGF_PAI1: BioMAP Diversity Plus: hDFCGF Assay for Plasminogen activator inhibitor-1 (PAI1) Biomarker Activity (AID 2283066). The settings on record: primary human foreskin fibroblasts; actives raise or lower the signal. A digest of the protocol: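 Primary dermal fibroblasts (human foreskin), hDFCGF system; compound 24 h; PAI-1 by ELISA; bidirectional fit vs DMSO control.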

Read-out in experiment [5]: Intercellular Adhesion Molecule 1 (ICAM1), ICAM1 (gene 3383)
The experiment can be described thus: BSK_KF3CT_ICAM1: BioMAP Diversity Plus: KF3CT Assay for Intercellular Adhesion Molecule 1 (ICAM1) Biomarker Activity (AID 2283067). The note with it: primary human keratinocytes with fibroblasts; actives raise or lower the signal. A digest of the protocol:
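ELISA readout of ICAM-1; KF3CT human skin co-culture (keratinocytes + foreskin fibroblasts), 24 h post-dose; gain/loss fit vs DMSO baseline.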

Read-out in experiment [6]: Interferon-gamma inducible Protein 10 (IP10), CXCL10 (gene 3627)
The experiment can be described thus: BSK_KF3CT_IP10: BioMAP Diversity Plus: KF3CT Assay for Interferon-gamma inducible Protein 10 (IP10) Biomarker Activity (AID 2283068). The note with it: primary human keratinocytes with fibroblasts; actives raise or lower the signal. The method, boiled down:
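ELISA read-out of IP-10 after 24 h chemical dosing of human skin primary co-culture (keratinocytes, foreskin fibroblasts). Gain or loss of signal relative to DMSO, bidirectional curve fit.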

Experiment [7] is described as follows: BSK_KF3CT_SRB: Viability Assessment in the BioMAP Diversity Plus: KF3CT Assay (AID 2283069).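 Further: total protein by sulforhodamine B staining as a cytotoxicity measure; read 24 h after compound addition; fitted for both signal gain and loss against DMSO baseline.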 The note with it: primary human keratinocytes with fibroblasts. The method, boiled down:
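Human keratinocyte and foreskin fibroblast co-culture exposed to chemical for 24 h. Total protein measured in parallel cultures by 0.1% sulforhodamine B staining after 10% TCA fixation, read at 560 nm; bidirectional fit relative to DMSO.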

Read-out in experiment [8]: Interleukin-1 alpha (IL1a), IL1A (gene 3552)
Description: BSK_KF3CT_IL1a: BioMAP Diversity Plus: KF3CT Assay for Interleukin-1 alpha (IL1a) Biomarker Activity (AID 2283070). The settings on record: primary human keratinocytes with fibroblasts; actives raise or lower the signal. A digest of the protocol: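 Primary human keratinocyte plus foreskin fibroblast co-culture, dosed and measured at 24 h in 96-well plates. IL-1a level quantified by ELISA; bidirectional fit relative to DMSO.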

Read-out in experiment [9]: TIMP metallopeptidase inhibitor 2 (TIMP2), TIMP2 (gene 7077)
The experiment can be described thus: BSK_KF3CT_TIMP2: BioMAP Diversity Plus: KF3CT Assay for TIMP metallopeptidase inhibitor 2 (TIMP2) Biomarker Activity (AID 2283071). The settings on record: primary human keratinocytes with fibroblasts; actives raise or lower the signal. The method, boiled down:
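Cells: human keratinocytes co-cultured with foreskin fibroblasts. Treat with chemical, 24 h. Measure TIMP-2 by ELISA; fit curves bidirectionally vs DMSO baseline.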

Read-out in experiment [10]: C-C motif chemokine 2 (Homo sapiens) (UniProt P13500)
Description: BSK_KF3CT_MCP1: BioMAP Diversity Plus: KF3CT Assay for Monocyte Chemoattractant Protein 1 (MCP1/CCL2) Biomarker Activity (AID 2283073). The note with it: primary human keratinocytes with fibroblasts; actives raise or lower the signal. A digest of the protocol:
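KF3CT skin co-culture (keratinocytes/foreskin fibroblasts), 24 h post-dose; MCP-1 by ELISA; gain/loss of signal fit bidirectionally vs DMSO baseline.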

Read-out in experiment [11]: Matrix Metallopeptidase 9 (MMP9), MMP9 (gene 4318)
Description: BSK_KF3CT_MMP9: BioMAP Diversity Plus: KF3CT Assay for Matrix Metallopeptidase 9 (MMP9) Biomarker Activity (AID 2283074). The settings on record: primary human keratinocytes with fibroblasts; actives raise or lower the signal. The method, boiled down:
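Human keratinocyte and foreskin fibroblast co-culture exposed to chemicals for 24 h; MMP9 biomarker measured by ELISA, bidirectional fitting relative to DMSO; cytotoxicity tracked by SRB total protein staining in parallel cultures.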

Read-out in experiment [12]: urokinase plasminogen activator (uPA), PLAU (gene 5328)
Description: BSK_KF3CT_uPA: BioMAP Diversity Plus: KF3CT Assay for urokinase plasminogen activator (uPA) Biomarker Activity (AID 2283075). The settings on record: primary human keratinocytes with fibroblasts; actives raise or lower the signal. The method, boiled down: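 Primary human keratinocyte/foreskin fibroblast co-culture exposed to chemical; uPA measured by ELISA at 24 h. Bidirectional fit versus DMSO, with parallel SRB total-protein staining for cytotoxicity.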

Read-out in a further experiment: CD40, CD40 (gene 958)
The experiment can be described thus: BSK_LPS_CD40: BioMAP Diversity Plus: LPS Assay for CD40 Biomarker Activity (AID 2283076). The settings on record: primary human HUVEC with PBMC; actives raise or lower the signal. A digest of the protocol:
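ELISA readout of CD40 in HUVEC/PBMC co-culture (BSK_LPS system), 24 h post-dosing; bidirectional curve fit, DMSO baseline; parallel SRB total-protein staining for cytotoxicity.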

Read-out in experiment [13]: E-selectin (Homo sapiens) (UniProt P16581)
The experiment can be described thus: BSK_LPS_Eselectin: BioMAP Diversity Plus: LPS Assay for Eselectin Biomarker Activity (AID 2283077). The note with it: primary human HUVEC with PBMC; actives raise or lower the signal. A digest of the protocol: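 ELISA readout of E-selectin, 24 h post-dose, HUVEC + PBMC co-culture (LPS system). Gain or loss of signal vs DMSO baseline, bidirectional fit.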

Read-out in experiment [14]: Interleukin-8 (IL8), CXCL8 (gene 3576)
The experiment can be described thus: BSK_LPS_IL8: BioMAP Diversity Plus: LPS Assay for Interleukin-8 (IL8) Biomarker Activity (AID 2283078). The note with it: primary human HUVEC with PBMC; actives raise or lower the signal. The method, boiled down:
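HUVEC + PBMC co-culture, LPS-activated; test chemicals dosed, IL-8 read by ELISA at 24 h. Bidirectional curve fit vs DMSO baseline (gain or loss of signal).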

The nature of experiment [15]: BSK_LPS_SRB: Viability Assessment in the BioMAP Diversity Plus: LPS Assay (AID 2283079).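 Further: total protein by sulforhodamine B absorbance as a cytotoxicity measure; measured one day after compound addition; fitted in both directions against DMSO so loss or gain of signal counts.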 The note with it: primary human HUVEC with PBMC. A digest of the protocol:
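HUVEC + PBMC co-culture, LPS-stimulated; compound 24 h. 10% TCA fix, 0.1% SRB stain, A560. Bidirectional fit vs DMSO.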

Read-out in experiment [16]: Interleukin-1 alpha (IL1a), IL1A (gene 3552)
The experiment can be described thus: BSK_LPS_IL1a: BioMAP Diversity Plus: LPS Assay for Interleukin-1 alpha (IL1a) Biomarker Activity (AID 2283080). The settings on record: primary human HUVEC with PBMC; actives raise or lower the signal. A digest of the protocol: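 HUVEC/PBMC co-culture, LPS system; 24 h after dosing; IL-1a by ELISA; gain or loss of signal fitted bidirectionally vs DMSO baseline.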

Read-out in experiment [17]: Monocyte Chemoattractant Protein-1 (MCP1), CCL2 (gene 6347)
The experiment can be described thus: BSK_LPS_MCP1: BioMAP Diversity Plus: LPS Assay for Monocyte Chemoattractant Protein-1 (MCP1) Biomarker Activity (AID 2283081). The settings on record: primary human HUVEC with PBMC; actives raise or lower the signal. The method, boiled down:
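ELISA read-out of MCP-1 after 24 h chemical dosing of a human umbilical vein endothelial cell/peripheral blood mononuclear cell co-culture stimulated with LPS. Gain or loss of signal fitted relative to DMSO controls.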

Calls of active or inactive are those of the source. How the source made its calls: active means hit-call score of the fitted dose curve at least 0.9, where 1 is the maximum; inactive means score below 0.9.

Sequence of E-selectin (Homo sapiens) (P16581 whole entry, looked up): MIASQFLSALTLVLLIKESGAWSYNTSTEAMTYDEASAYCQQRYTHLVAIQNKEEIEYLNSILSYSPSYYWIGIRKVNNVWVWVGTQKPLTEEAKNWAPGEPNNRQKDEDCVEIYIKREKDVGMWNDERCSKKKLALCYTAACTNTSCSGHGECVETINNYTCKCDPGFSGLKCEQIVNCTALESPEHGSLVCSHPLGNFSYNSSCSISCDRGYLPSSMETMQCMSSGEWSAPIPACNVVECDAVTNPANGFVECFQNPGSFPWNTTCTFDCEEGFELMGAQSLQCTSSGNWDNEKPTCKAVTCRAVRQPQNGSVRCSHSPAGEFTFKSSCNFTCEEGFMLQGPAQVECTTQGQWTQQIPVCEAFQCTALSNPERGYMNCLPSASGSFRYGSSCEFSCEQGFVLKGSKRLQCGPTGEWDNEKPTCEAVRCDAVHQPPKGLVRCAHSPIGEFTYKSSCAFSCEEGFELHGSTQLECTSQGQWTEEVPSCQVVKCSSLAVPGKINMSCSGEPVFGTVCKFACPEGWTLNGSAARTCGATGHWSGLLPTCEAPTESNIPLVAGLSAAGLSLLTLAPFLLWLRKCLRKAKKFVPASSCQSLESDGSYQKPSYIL

On to `CCCCOC(=O)[C@@H](C)Oc1ccc(Oc2ccc(C(F)(F)F)cn2)cc1`, for which the outcome in [1], in experiment [2], in experiment [3], in [4], in experiment [5] and in [6] was inactive. Besides, the outcome in experiment [7], in experiment [8], in experiment [9], in [10], in experiment [11] and in experiment [12] was inactive. Further, the outcome with CD40, CD40 (gene 958) was “inactive”; in experiment [13], “inactive”; in experiment [14], “inactive”; in [15], “inactive”; in experiment [16], “inactive”; in experiment [17], “inactive”.
For `CCOC(=O)C(C)Oc1ccc(Oc2cnc3cc(Cl)ccc3n2)cc1` (stereo not given), the result in experiment [1], in experiment [2], in experiment [3], in experiment [4], in experiment [5] and in [6] was inactive. Further, the result in experiment [7], in experiment [8], in experiment [9], in experiment [10], in experiment [11] and in experiment [12] was inactive. The outcome with CD40, CD40 (gene 958) is “inactive”; in experiment [13] it was “inactive”; in [14], “inactive”; in experiment [15] it was “inactive”; in [16], “inactive”; in experiment [17], “inactive”.
In general, AC50 refers to the concentration giving half of the maximal activity seen. Regarding `CCN(Cc1c(F)cccc1Cl)c1c([N+](=O)[O-])cc(C(F)(F)F)cc1[N+](=O)[O-]`, the result in [1], in experiment [4], in experiment [5], in [7], in experiment [9] and in experiment [10] was inactive. Moreover, the result in experiment [11], in [12], in [13], in experiment [16] and in [17] was inactive. Moreover, the AC50 in experiment [2] is 20 µM (active); in [3], 9.24 µM (active); in experiment [6], 2.54 µM (active); in experiment [8], 8.48 µM (active); in the experiment with CD40, CD40 (gene 958) it was 9.02 µM (active); in [14], 13.6 µM (active). For the same molecule, in [15], the AC50 is 14.1 µM (active).
As to `CCCCC(CC)CN1C(=O)C2C3C=CC(C3)C2C1=O` (stereo not given), the outcome in [1], in experiment [2], in experiment [4], in experiment [5], in experiment [7] and in experiment [8] was inactive. Also, the result in [9], in experiment [10], in [11], in experiment [12], in [13] and in experiment [14] was inactive. Besides, the outcome in experiment [16] and in experiment [17] was inactive. Further, the AC50 in [3] was 16 µM (active); in experiment [6], 20 µM (active); with CD40, CD40 (gene 958), 11.6 µM (active); in experiment [15], 3.97 µM (active).
Consider `CC(C)(C)[C@@H](O)[C@@H](Cc1ccc(Cl)cc1)n1cncn1`, for which the outcome in experiment [1], in experiment [2], in experiment [4], in experiment [5], in experiment [6] and in experiment [7] was inactive. The outcome in experiment [8] is “inactive”; in experiment [9], “inactive”; in experiment [10] it was “inactive”; in [11] it was “inactive”; in experiment [12], “inactive”; with CD40, CD40 (gene 958), “inactive”. In addition, the outcome in [13], in experiment [14], in experiment [15] and in experiment [17] was inactive. Besides, the results for the AC50 in experiment [3] and in experiment [16] were 1.42 µM (active) and 3.97 µM (active), respectively.
